The list is not random: actives were taken first. Their share in the collection is about 2.3%.
CHRM1 antagonist = human M1 muscarinic receptor antagonists, primary screen, CHO-K1 cells, Fluo-8 calcium fluorescence, 1536-well | inhibition, % at 3 µM | CHO-K1 hM1, ACh EC80 antagonist | actives 1.3% (n = 360,000) | Muscarinic acetylcholine receptor M1 (Homo sapiens), P11229;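 active = percent inhibition above its own plate's cutoff, namely the mean of that plate's compound wells plus 3 SD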;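 also: peak over basal fluorescence ratio during 140 s after agonist addition; 0% = ACh EC80 plus DMSO and 100% = DMSO alone without agonist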
Target sequence (P11229 whole entry, looked up): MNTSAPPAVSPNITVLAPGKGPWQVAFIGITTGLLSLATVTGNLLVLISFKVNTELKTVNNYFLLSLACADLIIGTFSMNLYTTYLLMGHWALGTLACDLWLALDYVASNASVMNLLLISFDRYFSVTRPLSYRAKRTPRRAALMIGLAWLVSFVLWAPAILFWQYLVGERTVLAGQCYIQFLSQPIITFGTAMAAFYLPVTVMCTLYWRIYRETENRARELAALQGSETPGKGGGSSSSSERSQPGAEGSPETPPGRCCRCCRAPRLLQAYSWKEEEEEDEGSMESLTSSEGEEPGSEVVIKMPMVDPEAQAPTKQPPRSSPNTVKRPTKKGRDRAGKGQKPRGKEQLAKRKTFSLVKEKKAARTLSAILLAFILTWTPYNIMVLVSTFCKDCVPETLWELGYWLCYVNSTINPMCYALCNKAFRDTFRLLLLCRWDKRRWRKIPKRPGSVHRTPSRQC
CHO-K1 Ca antag = nonselective inhibitor or artifact in parental CHO-K1 cells | ATP-induced calcium, Fluo-8 fluorescence | inhibition, % at 3 µM | actives 0.6% (n = 360,000) | AID 602250;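 active = inhibition above a per-plate cutoff, the plate's mean sample inhibition plus 3 SD, cut at about 24% in these data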;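 also: 0% = DMSO plus EC80 ATP and 100% = DMSO alone without ATP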
M1 ag = human M1 muscarinic receptor agonists, primary screen, Fluo-8 calcium fluorescence, CHO-K1 cells, HTS; activation, % at 3 µM; actives 0.33% (n = 360,000); CHO-K1 hM1, agonist mode; 0% DMSO, 100% acetylcholine EC100;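 active = activation above the run's mean compound activation plus 3 SD, cut at about 16% in these data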;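 also: peak over basal fluorescence ratio within a 140 s kinetic read after compound addition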
CHO-K1 Ca ag = counter-screen for M1 agonists: effect in parental CHO-K1 cells; Fluo-8 calcium fluorescence; scaled to maximal ATP response, vehicle zero; activation, % at 3 µM; actives 0.48% (n = 360,000); AID 602248, 2012; in the data active = activation above about 15%;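 also: untransfected CHO-K1 host cells lacking M1 receptor as counterscreen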
CHO-K1 Ca PAM = nonselective calcium activators in parental CHO-K1 cells, primary screen, counter-screen for M1 PAM project, cell-based, Fluo-8 calcium fluorescence, full deck, 1536-well | ATP EC20; 0% at ATP EC20, 100% at ATP max | AID 602247, 2012 | activation, % at 3 µM | actives 0.02% (n = 360,000);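 active = activation above the run cutoff, the mean activation of all test compounds plus 3 SD, cut at about 40% in these data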;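 also: peak over basal fluorescence ratio in a 140 s read after ATP addition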
CHRM1 PAM = human M1 muscarinic receptor positive allosteric modulators, primary screen, CHO-K1 cells, Fluo-8 calcium fluorescence, 1536-well. Muscarinic acetylcholine receptor M1 (Homo sapiens), P11229. CHO-K1 hM1, ACh EC20; 0% = ACh EC20, 100% = maximal ACh. activation, % at 3 µM. actives 0.088% (n = 360,000). AID 588819, 2011; in the data active = activation above about 19%, passing the limit was not always enough
* marks the source's active call; other numbers are inactive results.

SMILES	CHRM1 antagonist	CHO-K1 Ca antag	M1 ag	CHO-K1 Ca ag	CHO-K1 Ca PAM	CHRM1 PAM
C[N+](C)(C)CCc1ccc(O)cc1	-7	-2	35*	1	15	0
COC1CC2C=C(C)C=CC=CC(=O)NC(c3ccccc3)CC=CCCC(O)CC(=O)C2=C1O (stereo unspecified)	56*	23	12	10	18	-18
CCCNC(=O)N1[C@H]2CC[C@@H]1C(C(=O)OC)=C(c1ccc(OC)c(OC)c1)C2	1	-2	-4	0	-8	3
CC(=O)OCC12CC(OC(=O)CC(C)C)C(C)=CC1OC1C(O)C(OC(C)=O)C2(C)C12CO2 (stereo unspecified)	-14	-6	-9	0	-2	2
CCC(=O)c1c(O)n(C2CCCCCC2)c(=O)[nH]c1=O	-1	28*	-3	0	-6	1
O=C1NC(=O)C(=Cc2ccc(-c3ccc(F)cc3O)o2)C(=O)N1	47*	-11	38*	5	26	0
O=C(c1ccc2c(c1)OCO2)C1CCCN(Cc2ccc(F)c(F)c2)C1 (stereo unspecified)	70*	-12	-7	0	15	-24
Clc1ccc2c(c1)C(c1ccccc1Cl)=NCc1nnc(N3CCN(CCSc4ccccc4)CC3)n1-2	-3	-9	1	0	17	8
COc1ccccc1OCC#CCN1CCOCC1	1	-20	-3	3	6	-2
O=C(Cn1c(=S)[nH]c2ccccc2c1=O)N1CCC2(CC1)OCCO2	2	-1	-4	1	5	-2
O=C(c1ccc(Cl)cc1)C1CCCN(Cc2cccc3cnccc23)C1 (stereo unspecified)	70*	-8	-3	8	16	-23
COC(=O)[C@@H](c1ccccc1)C1CCCCN1 (stereo partly specified)	12	-1	-14	0	-3	-5
CCN(CCCl)c1cc(CN(C)C)cc(NC(=O)c2ccc(C(=O)Nc3cc(CN(C)C)cc(N(CC)CCCl)c3)cc2)c1	-8	-12	-8	1	17	5
CCCCCCOc1ccc(CN2CCN(CCO)CC2)cc1	23	-10	-13	3	13	-19
O=c1c2ccccc2nc(-c2ccccc2)n1-c1ccncc1	10	31*	-1	0	-4	7
CCCC[N+]12CCC(CC1)C(C(O)(c1ccccc1)c1ccccc1)C2 (stereo unspecified)	32	14	-7	0	-18	-18
CC(C)(C)n1nnnc1C(c1ccccc1)N1CCC2(CC1)C(=O)NCN2c1ccccc1 (stereo unspecified)	-30	-15	-1	4	19	2
c1ccc(-c2ccc(CN3Cc4ccccc4-n4nncc4C3)cc2)cc1	36*	2	-2	8	4	-19
C[C@]12CC[C@@H](O)CC1=CCC1C2CC[C@@]2(C)C1CC[C@@H]2N (stereo partly specified)	26*	-8	-9	1	7	-20
COC(=O)C1=C(c2ccc(F)cc2F)C[C@@H]2CC[C@H]1N2C(=O)NC(C)C	-4	3	-9	0	9	-1
CCC[N+]12CCC(CC1)C(C(O)(c1ccccc1)c1ccccc1)C2 (stereo unspecified)	60*	-7	-9	0	4	-24
Cc1nc2ncnn2c(C)c1CCC(=O)N1CCC2(CC1)OCCO2	0	4	-2	0	8	0
COC(=O)C1=C(c2cc3ccccc3s2)C[C@@H]2CC[C@H]1N2C(=O)NC1CCCCC1	3	-3	3	-1	-8	10
O=[N+]([O-])c1ccc(Cl)c([N+](=O)[O-])c1	-18	-5	10	0	-6	12
Clc1ccc(OCC#CCN2CCCCCC2)cc1	49*	-14	-6	1	12	-22

From PubChem
